Results filed as inconclusive are left out. The source made the active and inactive calls. Calls come from the whole dose curve; as a rule, active = well fitted cell-killing curve with a large enough effect; inconclusive = small, poorly fitted or top-dose-only effect, or effect the other way; inactive = no such curve, though single readings can be large or run the other way.
Experiment: Quantitative High-Throughput drug screen in 47 multiple myeloma cell lines against the NCATS MIPE library collection: MMM1_PLB cell viability assay (AID 1918976); note: nearly all actives have a fitted effect of over 35% in size
Settings: MMM1 myeloma cells viability, CellTiter-Glo, 48 h; series mostly up to 45.8 µM
From the text: PI: Beverly A. Mock Ph.D.
Laboratory of Cancer Biology and Genetics,
Center for Cancer Research, National Cancer Institute,
National Institute of Health, Bethesda, Maryland
Drug resistance and disease progression are common in multiple myeloma (MM) patients, underscoring the need for new therapeutic combinations. […] We hypothesized that effective combinations would reduce MYC expression and enhance p16 activity. […] These preclinical data identify potentially useful drug combinations for evaluation in drug-resistant MM and reveal potential mechanisms of combined drug sensitivity.
Described herein is the primary MIPE qHTS used to cherrypick compounds. Validated compounds were then further tested for potential synergistic activiy.
[1] Peat TJ, Gaikwad SM, Dubois W, Gyabaah-Kessie N, Zhang S, Gorjifard S, Phyo Z, Andres M, Hughitt VK, Simpson RM, Miller MA, Girvin AT, Taylor A, Williams D, D'Antonio N, Zhang Y, Rajagopalan A, Flietner E, Wilson K, Zhang X, Shinn P, Klumpp-Thomas C, McKnight C, Itkin Z, Chen L, Kazandijian D, Zhang J, Michalowski AM, Simmons JK, Keats J, Thomas CJ, Mock BA. Drug combinations identified by high-throughput screening promote cell cycle transition and upregulate Smad pathways in myeloma. Cancer Lett. 2023 Aug 1;568:216284. doi: 10.1016/j.canlet.2023.216284. Epub 2023 Jun 24. PMID: 37356470; PMCID: PMC10408729.
SEQUENCE No. (e.g., 1, 2, 3, etc.); […] (e.g., Cells, Incubation, Reagent, etc.); VALUE and DESCRIPTION.
1; Cells; 5 uL; white, solid bottom 1536-well Greiner assay plate.
2; Compounds; 23 nL; Kalypsis pin tool (Wako USA) equipped with a 1536-well pin head to transfer to the assay plates.
3; Incubation; 48 hours; 37C incubation.
4; Reagent;5uL; CellTiter Glo (Promega).
5; Detector; 425V; Luminescence; Viewlux PerkinElmer.
NOTES (numbers refer to Sequence numbers above)
1. The cell-based screening methods employed in this study were like those previously published. Briefly, the corresponding myeloma cell lines were screened in 1,536-well plates with 500 cells, 5-uL per well for inhibition of cell viability (assessed by measuring ATP levels with CellTiterGlo).
2. NCATS MIPE 4.0 library of approved and investigational drugs were added using the Kalypsis pin tool. Wells treated with DMSO only for 100% viability and media only for 0% viability were used as controls.
3. The assay plates were covered and incubated for 48 hours in a 37C, 5% CO2 incubator with controlled humidity.
4. After 48 hours, CellTilter-GloTM luminescent substrate mix (Promega) reagent was added to the assay plate and plates we incubated for 5 min at room temperature.
5. Signal was measured as median relative luminescence units on a ViewLux (PerkinElmer) multiplate reader.
[1] Heske CM, Davis MI, Baumgart JT, Wilson K, Gormally MV, Chen L, Zhang X, Ceribelli M, Duveau DY, Guha R, Ferrer M, Arnaldez FI, Ji J, Tran HL, Zhang Y, Mendoza A, Helman LJ, Thomas CJ. Matrix Screen Identifies Synergistic Combination of PARP Inhibitors and Nicotinamide Phosphoribosyltransferase (NAMPT) Inhibitors in Ewing Sarcoma. Clin Cancer Res. 2017 Dec 1;23(23):7301-7311. doi: 10.1158/1078-0432.CCR-17-1121. Epub 2017 Sep 12. PMID: 28899971; PMCID: PMC6636827.
Potency is the fitted concentration of half-maximal effect.

Compound | Potency
Nc1nc2c(ncn2COC(CO)CO)c(=O)[nH]1 | 23.5 µM (active)
NS(=O)(=O)c1cc2c(cc1Cl)NCNS2(=O)=O | 16.6 µM (active)
Cc1ccc(C(=O)Nc2ccc(S(=O)(=O)O)c3cc(S(=O)(=O)O)cc(S(=O)(=O)O)c23)cc1NC(=O)c1cccc(NC(=O)Nc2cccc(C(=O)Nc3cc(C(=O)Nc4ccc(S(=O)(=O)O)c5cc(S(=O)(=O)O)cc(S(=O)(=O)O)c45)ccc3C)c2)c1 | 0.0372 µM (active)
CC[C@@]1(O)C(=O)OCc2c1cc1n(c2=O)Cc2cc3c(CN(C)C)c(O)ccc3nc2-1 | 18.7 µM (active)
NC(=O)NO | 2.09 µM (active)
CCOC(=O)C(C)(C)Oc1ccc(Cl)cc1 | 7.43 µM (active)
Cn1cnc2c1c(=O)[nH]c(=O)n2C | 10.5 µM (active)
CCCCc1oc2ccccc2c1C(=O)c1cc(I)c(OCCN(CC)CC)c(I)c1 | 18.7 µM (active)
C[C@](N)(Cc1ccc(O)c(O)c1)C(=O)O | 5.26 µM (active)
NCCc1cnc[nH]1 | 0.0132 µM (active)
O=C1Cc2cc(CCN3CCN(c4nsc5ccccc45)CC3)c(Cl)cc2N1 | 23.5 µM (active)
Clc1ccc(C(c2ccccc2Cl)C(Cl)Cl)cc1 (stereo not given) | 20.9 µM (active)
CC1COc2c(N3CCN(C)CC3)c(F)cc3c(=O)c(C(=O)O)cn1c23 (stereo not given) | 11.8 µM (active)
CN1CCN(CCCN2c3ccccc3Sc3ccc(Cl)cc32)CC1 | 26.4 µM (active)
O=c1[nH]cc(F)c(=O)[nH]1 | 5.9 µM (active)
CC(C)(Oc1ccc(C2CC2(Cl)Cl)cc1)C(=O)O (stereo not given) | inactive
CN(Cc1cnc2nc(N)nc(N)c2n1)c1ccc(C(=O)N[C@@H](CCC(=O)O)C(=O)O)cc1 | 18.7 µM (active)
CCOC(=O)c1ncn2c1CN(C)C(=O)c1cc(F)ccc1-2 | 6.62 µM (active)
CN(C)CCCN1c2ccccc2CCc2ccc(Cl)cc21 | 20.9 µM (active)
CN1CCN2c3ccccc3Cc3ccccc3C2C1 (stereo not given) | 20.9 µM (active)

Compound | Potency
CCc1cccc2c3c([nH]c12)C(CC)(CC(=O)O)OCC3 (stereo not given) | 4.18 µM (active)
O=C(Nc1ccc([N+](=O)[O-])cc1Cl)c1cc(Cl)ccc1O | 0.743 µM (active)
CNCCCC12CCC(c3ccccc31)c1ccccc12 | 20.9 µM (active)
O=C1c2c(O)ccc(O)c2C(=O)c2c(NCCNCCO)ccc(NCCNCCO)c21 | 1.48 µM (active)
NC(CO)C(=O)NNCc1ccc(O)c(O)c1O (stereo not given) | 7.43 µM (active)
CN(C)C(=O)C(CCN1CCC(O)(c2ccc(Cl)cc2)CC1)(c1ccccc1)c1ccccc1 | 16.6 µM (active)
NC12CC3CC(CC(C3)C1)C2 | inactive
COc1ccccc1N1CCN(CC(O)COc2cccc3ccccc23)CC1 (stereo not given) | 6.62 µM (active)
CS(=O)(=O)Nc1ccc([N+](=O)[O-])cc1Oc1ccccc1 | 11.8 µM (active)
Clc1ccc2c(c1)C(N1CCNCC1)=Nc1ccccc1O2 | 16.6 µM (active)
C[C@@H]1CC(=O)NN=C1c1ccc(NN=C(C#N)C#N)cc1 | 18.7 µM (active)
CN(C)CCC=C1c2ccccc2C=Cc2ccccc21 | 4.18 µM (active)
Fc1ccc([C@@H]2CCNC[C@H]2COc2ccc3c(c2)OCO3)cc1 | 14.8 µM (active)
CC#C[C@]1(O)CC[C@H]2[C@@H]3CCC4=CC(=O)CCC4=C3[C@@H](c3ccc(N(C)C)cc3)C[C@@]21C | 4.18 µM (active)
Clc1ccccc1C(c1ccccc1)(c1ccccc1)n1ccnc1 | 23.5 µM (active)
CC(C)NCC(O)c1ccc(O)c(O)c1 (stereo not given) | 7.43 µM (active)
COc1cc2nc(N3CCN(C(=O)C4COc5ccccc5O4)CC3)nc(N)c2cc1OC (stereo not given) | 20.9 µM (active)
CC(CCc1ccc(O)cc1)NCCc1ccc(O)c(O)c1 (stereo not given) | 10.5 µM (active)
CS(=O)(=O)CCNCc1ccc(-c2ccc3ncnc(Nc4ccc(OCc5cccc(F)c5)c(Cl)c4)c3c2)o1 | 18.7 µM (active)
CC(C(=O)O)c1cccc(C(=O)c2ccccc2)c1 (stereo not given) | 0.833 µM (active)
